Data on 31 compounds can be found in PubChem BioAssay (NCATS).

Structures are written as SMILES. Inconclusive results are not listed. Active and inactive are the calls of the source. Calls come from the whole dose curve; as a rule, active = well fitted cell-killing curve with a large enough effect; inconclusive = small, poorly fitted or top-dose-only effect; inactive = flat fitted curve, though single readings scatter.
Potency is the fitted concentration of half-maximal effect.

One test in a line: Cellular viability qHTS for adrenocortical cancer (ACC) cell line SW-13 (AID 1963989).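 For activity (max response): cells grown in serum-free medium with ITS supplement; % is set by controls: 0 for no effect and ±100 for the full control effect.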 Note: nearly all actives have a fitted effect of over 65% in size. The settings on record: SW-13 ACC cells viability, CellTiter-Glo, 48 h; activity (max response): hits give low values. A digest of the protocol: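 IC50 and maximal-response values come from four-parameter logistic fits of titration data. SW-13 cells in serum-free medium received compounds (up to 46 uM final) for 48 h before CellTiter-Glo luminescence.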
A general note: In qHTS, concentration-response curves come from the screen itself.
Consider `C=C1C[C@H]2C=Nc3cc(OCCCOc4cc5c(cc4OC)C(=O)N4CC(=C)C[C@H]4C=N5)c(OC)cc3C(=O)N2C1`, for which the Potency is 0.01 µM (active).

For `COc1cc2c(cc1OC)C(=O)CC2`, the activity (max response) was 12.7% (inactive).

Consider `Cc1cccc(-c2nn3c(c2-c2ccnc4ccc(C(N)=O)cc24)CCC3)n1`, for which the activity (max response) is 14.6% (inactive).

As for `CN[C@@H]1[C@@H](O)[C@@H](O[C@@H]2[C@H](O)[C@H](O[C@H]3OC(CN)=CC[C@H]3N)[C@@H](N)C[C@H]2N)OCC1(C)O` (stereo partly drawn), the activity (max response) was 5.55% (inactive).

As for `CCCCCCCCCCCCCCCCCCOCC(O)CO` (stereo not drawn), the activity (max response) was 15% (inactive).

On to `O=C(O)/C(S)=C/c1ccc(I)cc1`, for which the activity (max response) is 9.8% (inactive).

Take `O=S1(=O)OC(c2ccc(O)cc2)(c2ccc(O)cc2)c2ccccc21`: the activity (max response) is -5.64% (inactive).

Consider `CC(C)(C)C1CCC(CC2=C(O)c3ccccc3C(=O)C2=O)CC1` (stereo not drawn), for which the activity (max response) was 12.3% (inactive).

Consider `CCC1NC(=O)c2cc(S(N)(=O)=O)c(Cl)cc2N1` (stereo not drawn), for which the activity (max response) was 11.8% (inactive).

With `CCCc1c2oc(C(=O)O)cc(=O)c2cc2c(=O)cc(C(=O)O)n(CC)c12`, the activity (max response) was -2.58% (inactive).

On to `C=CC(=O)Nc1cccc(Nc2nc(Nc3ccc(OCCOC)cc3)ncc2F)c1`, for which the Potency is 15.8 µM (active).

As to `CCCCc1ncc(/C=C(\Cc2cccs2)C(=O)O)n1Cc1ccc(C(=O)O)cc1`, the activity (max response) was 6.21% (inactive).

On to `Cc1c(O)cccc1C(=O)N[C@@H](CSc1ccccc1)[C@H](O)CN1C[C@H]2CCCC[C@H]2C[C@H]1C(=O)NC(C)(C)C`, for which the Potency is 20.6 µM (active).

Take `O=C(O)/C=C(\CC(=O)O)C(=O)O`: the activity (max response) was 7.17% (inactive).

As for `CC[C@]1(O)CC2CN(CCc3c([nH]c4ccccc34)[C@@](C(=O)OC)(c3cc4c(cc3OC)N(C)[C@H]3[C@@](O)(C(=O)OC)[C@H](OC(C)=O)[C@]5(CC)C=CCN6CC[C@]43[C@@H]65)C2)C1` (stereo partly drawn), the Potency is 0.282 µM (active).

The nature of the next test: Cellular viability qHTS for adrenocortical cancer (ACC) cell line NCI-H295R (AID 1963990). Note: nearly all actives have a fitted effect of over 60% in size. Conditions: CellTiter-Glo ATP luminescence, 48 h; series mostly up to 46.1 µM. A digest of the protocol: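 Adrenocortical carcinoma cells, suspended at 300 000 cells/mL in serum-free DMEM plus ITS, rested overnight before pin transfer of compound. After two days' incubation, ATP-dependent luminescence was recorded and curve-fitted.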
Take `CC(C)Oc1ccc(-c2nc(-c3cccc4c3CC[C@@H]4NCCO)no2)cc1C#N`: the Potency is 28.2 µM (active).

As for `COC1(c2sc3c(N4CCOCC4)nc(-c4cnc(N)nc4)nc3c2C)COC1`, the Potency was 0.501 µM (active).

On to `CCN(CC)CCCC(C)Nc1c2ccc(Cl)cc2nc2ccc(OC)cc12` (stereo not drawn), for which the Potency was 14.1 µM (active).

As for `Cc1cc(=O)[nH]c(=S)[nH]1`, the Potency result is “inactive”.

Turning to `C=C1C[C@H]2C=Nc3cc(OCCCOc4cc5c(cc4OC)C(=O)N4CC(=C)C[C@H]4C=N5)c(OC)cc3C(=O)N2C1`, the Potency was 0.1 µM (active).

Regarding `O=C(NOCCO)c1ccc2cncn2c1Nc1ccc(I)cc1F`, the Potency result was “inactive”.

Regarding `Cc1nc2ccc(-n3ncc(C(=O)c4cc5ccccc5[nH]4)c3N)cc2[nH]1`, the Potency result is “inactive”.

Turning to `NS(=O)(=O)OC[C@@H]1C[C@@H](n2ccc3c(N[C@H]4CCc5ccccc54)ncnc32)C[C@@H]1O`, the Potency was 0.708 µM (active).

As to `COC(=O)C1=C(C)NC(COC(N)=O)=C(C(=O)OC(C)C)C1c1cccc(Cl)c1Cl` (stereo not drawn), the Potency is 20.6 µM (active).

On to `COc1cc([C@@H]2c3cc4c(cc3[C@@H](O[C@@H]3O[C@@H]5CO[C@@H](c6cccs6)O[C@H]5[C@H](O)[C@H]3O)[C@H]3COC(=O)[C@H]23)OCO4)cc(OC)c1O`, for which the Potency was 7.08 µM (active).

On to `O=C(/C=C/c1ccc2ccc(C(F)(F)F)cc2n1)c1ccncc1`, for which the Potency is 4.47 µM (active).

For the compound `CCC(=O)N1CCOc2c(cc(-c3cc(OC)cc(OC)c3)cc2C(=O)N[C@H]2CCCN(C)C2)C1`, the Potency entry is “inactive”.

In the case of `COc1cc2c(cc1OC)C(=O)CC2`, the Potency entry is “inactive”.

For `Cc1cccc(-c2nn3c(c2-c2ccnc4ccc(C(N)=O)cc24)CCC3)n1`, the Potency entry is “inactive”.

`O=C(CCN1CCC(c2ccccc2)C1)c1ccc2c(c1)OCCO2` (stereo not drawn): the Potency was 6.51 µM (active).

As to `Cc1c(CN2CCC(Nc3ncnc4sc(CC(F)(F)F)cc34)CC2)ccc2c1cc(C#N)n2Cc1cn[nH]c1`, the Potency was 6.31 µM (active).

With `CN[C@@H]1[C@@H](O)[C@@H](O[C@@H]2[C@H](O)[C@H](O[C@H]3OC(CN)=CC[C@H]3N)[C@@H](N)C[C@H]2N)OCC1(C)O` (stereo partly drawn), the Potency entry is “inactive”.

Turning to `CCCCCCCCCCCCCCCCCCOCC(O)CO` (stereo not drawn), the Potency result is “inactive”.

As for `CC(O)C(=O)O` (stereo not drawn), the Potency entry is “inactive”.

On to `CC#C[C@@H](CC(=O)O)c1ccc(OCc2cccc(-c3ccc(C(F)(F)F)cc3)c2)cc1`, for which the Potency was 31.6 µM (active).

On to `O=C(O)/C(S)=C/c1ccc(I)cc1`, for which the Potency entry was “inactive”.

Regarding `Cc1c[nH]c(/C=C2\C(=O)Nc3ccccc32)c1CCC(=O)O`, the Potency entry is “inactive”.

As for `O=S1(=O)OC(c2ccc(O)cc2)(c2ccc(O)cc2)c2ccccc21`, the Potency entry is “inactive”.
